Laboratory results: PubChem BioAssay AID382 (SGCOxCompounds, 2006)
The source made the active and inactive calls. How the calls were made is not given here.

What follows are compounds tested against Dual specificity protein kinase CLK1 (Homo sapiens) (UniProt P49759) (assay: CLK1 binders by thermal stabilization, biophysical, recombinant human kinase, DSF (AID 382)). Details: at 10 µM, protein 2 µM, buffer 10 mM HEPES, NaCl 150 mM, active compounds read high.
Sequence of Dual specificity protein kinase CLK1 (Homo sapiens) (P49759 whole entry, looked up): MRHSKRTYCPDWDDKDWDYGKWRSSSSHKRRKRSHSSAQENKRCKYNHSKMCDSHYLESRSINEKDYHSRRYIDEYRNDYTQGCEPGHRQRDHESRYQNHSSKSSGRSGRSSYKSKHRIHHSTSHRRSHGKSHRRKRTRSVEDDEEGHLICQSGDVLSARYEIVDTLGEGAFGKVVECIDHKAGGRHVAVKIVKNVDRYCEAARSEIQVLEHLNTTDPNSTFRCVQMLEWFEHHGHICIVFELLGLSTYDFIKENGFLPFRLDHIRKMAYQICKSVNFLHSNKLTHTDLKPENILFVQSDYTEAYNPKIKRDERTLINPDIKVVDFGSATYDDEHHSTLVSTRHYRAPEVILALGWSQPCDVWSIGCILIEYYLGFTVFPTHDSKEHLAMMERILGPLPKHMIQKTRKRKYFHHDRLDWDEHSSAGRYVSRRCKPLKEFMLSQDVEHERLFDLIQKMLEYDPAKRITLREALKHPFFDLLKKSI

Compound	Tm shift
O=C1Nc2ccccc2/C1=C\c1cnc[nH]1	3.76 Celsius (active)
O=C1NC(=O)c2c1c1c3ccccc3n3c1c1c2c2ccccc2n1[C@@H]1CCC3O1	6.44 Celsius (active)
CCn1cnc2c(Nc3cccc(Cl)c3)nc(N[C@@H]3CCCC[C@@H]3N)nc21	6.54 Celsius (active)
COc1ccc2c(c1)/C(=C/c1cnc[nH]1)C(=O)N2	3.63 Celsius (active)
